The text below walks through data of PubChem BioAssay (NCATS).

A short description of assay [1]: Confirmatory screen GU Rhodamine qHTS for Zika virus inhibitors qHTS (AID 1347157). Note: potency is the fitted concentration of half-maximal effect; nearly all actives have a fitted effect of over 70% in size. The note with it: purified enzyme assay, Rhodamine110 substrate fluorescence, 15 min. The essentials: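 Noncovalent NS2B hydrophilic domain/NS3 protease complex (25 nM final) in 10 mM Tris-HCl pH 8.0, 0.01% Tween 20, preincubated 15 min with compounds (up to 114 microM), then 1.5 microM Rhodamine110 substrate. Fluorescence change over 15 min fitted to 4-parameter Hill.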
Background: qHTS replaces the single test concentration by a dilution series.

Assay [2] concerns Zika virus NS2B-NS3 protease (unlinked complex). As to the kind of experiment: Primary screen GU Rhodamine qHTS for Zika virus inhibitors: Unlinked NS2B-NS3 protease assay (AID 1347159). Note: nearly all actives have a fitted effect of over 60% in size. Note: potency is the fitted concentration of half-maximal effect. The conditions noted are these: Recombinant ZIKV NS2B-NS3 protease, Rhodamine110 substrate fluorescence; series mostly up to 107 µM. An outline of the steps: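 Percent inhibition came from the 15-min rise in Rhodamine110 fluorescence (1.5 microM substrate, ~15% conversion), normalized to no-inhibitor and no-enzyme wells and Hill-fitted. Unlinked protease, 25 nM, pH 8.0 Tris buffer; compounds up to 114 microM, 15-min preincubation.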

The nature of assay [3]: Confirmatory screen NINDS Rhodamine qHTS for Zika virus inhibitors (AID 1347161). Note: nearly all actives have a fitted effect of over 60% in size. Note: potency is the fitted concentration of half-maximal effect. The conditions noted are these: purified enzyme assay, Rhodamine110 substrate fluorescence, 15 min; series mostly up to 114 µM. An outline of the steps: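 Percent inhibition, normalized to uninhibited and enzyme-free controls, is fitted to a 4-parameter Hill equation. Fluorescence change comes from a 15-min cleavage of 1.5 microM bis-peptide Rhodamine110 substrate by 25 nM linked NS2B-NS3 at room temperature.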

A short description of assay [4]: ZIKV-mCherry secondary qHTS for Zika virus inhibitors (AID 1347158). Note: top concentration of the series differs between compounds. The note with it: Vero cells, ZIKV-mCherry infection imaging, 48-72 h; series mostly up to 49.2 µM. The essentials:
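This orthogonal imaging screen measured ZIKV-mCherry infection of Vero cells exposed to compound, MOI 1, 48-72 h. Percent infection came from segmented nuclei scored mCherry-positive above 3 SD of negative controls.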

The subject of assay [5] is Zika virus NS2B-NS3 protease (linked). As to the kind of experiment: 384 well plate NINDS AMC confirmatory qHTS for Zika virus inhibitors (AID 1347163).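 Note: linked protease at 5 30 or 60 nM final depending on run; fluorescence of AMC released from Ac-VKTGKR-AMC peptide cleaved by the protease; top concentration of the series differs between compounds; nearly all actives have a fitted effect of over 50% in size.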 The conditions noted are these: Recombinant NS2B-NS3 protease, Ac-VKTGKR-AMC fluorescence; series mostly up to 1 mM. The essentials: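 Enzyme (5, 30 or 60 nM final) first met test compounds for ~15 min. The AMC-tagged peptide Ac-VKTGKR-AMC followed at 30 microM. Fluorescence was then recorded at 25 min and scaled against no-enzyme and no-inhibitor wells.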

Assay [6] deals with Zika virus NS2B-NS3 protease (linked construct). In words: 384 well plate NINDS Rhodamine confirmatory qHTS for Zika virus inhibitors (AID 1347164).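 Note: fluorescence from protease cleavage of Ac-LKRR-rhodamine 110 substrate; potency is the fitted concentration of half-maximal effect; nearly all actives have a fitted effect of over 65% in size.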 The conditions noted are these: rhodamine-110 peptide substrate fluorescence; series mostly up to 100 µM. The essentials:
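Enzyme (final 5/30/60 nM) + cpd (DMSO), ~15 min; add Ac-LKRR-Rd 10 microM final; 25 min RT, dark; FI ex 485/em 538; normalized to no-enzyme, no-inhibitor ctrls; aprotinin intraplate ctrl.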

Assay [7] has as its system Zika virus NS2B-NS3 protease. In words: Primary screen GU AMC qHTS for Zika virus inhibitors (AID 1347154). Note: nearly all actives have a fitted effect of over 70% in size. Note: potency is the fitted concentration of half-maximal effect. The note with it: Zika NS2B-NS3 unlinked protease, AMC fluorogenic substrate; series mostly up to 54.1 µM. The essentials: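 Unlinked Zika NS2B hydrophilic domain–NS3 protease complex at 25 nM in 10 mM Tris-HCl pH 8.0, 0.01% Tween 20, with an AMC peptide substrate. Fluorescence change (340/450 nm) over 15 min at room temperature, normalized to controls, fitted to 4-parameter Hill.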

Assay [8] concerns Zika virus NS2B-NS3 protease (linked construct). In words: Primary screen NINDS Rhodamine qHTS for Zika virus inhibitors (AID 1347160). Note: nearly all actives have a fitted effect of over 55% in size. The note with it: purified NS2B-NS3 protease, Rhodamine110 substrate fluorescence; series mostly up to 57.1 µM. The essentials: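 Rhodamine110-peptide cleavage (1.5 µM substrate) by 25 nM linked NS2B-NS3 enzyme at pH 8.0 (Tris, Tween 20), after 15 min RT preincubation with compounds; 15-min fluorescence change normalized to controls and Hill-fitted.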

Assay [9] has as its target Lysine-specific demethylase 5B (Homo sapiens) (UniProt Q9UGL1). In words: Optimization screen for KDM5B Histone Demethylases FDH coupled qHTS against the LOPAC library (AID 1347166). The conditions noted are these: KDM5B demethylation, FDH-coupled NADH fluorescence (FDH is formaldehyde dehydrogenase); series mostly up to 57.5 µM. An outline of the steps:
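KDM5BDeltaAP (200nM final) in 50mM HEPES pH 7.5, 0.01% Tween-20 was preincubated with compound for 10 min at room temperature. A substrate mix of 12.5uM H3K4Me3, 25uM a-ketoglutarate, ascorbate, Fe2+, NAD+ and formaldehyde dehydrogenase was then added. NADH fluorescence (340/450 nm) was read initially and after 30 min.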

Inconclusive results are not listed. Active and inactive are the calls of the source. Calls come from the whole dose curve; as a rule, active = well fitted curve in the direction sought with a large enough effect; inconclusive = small, poorly fitted or top-dose-only effect, or another doubt; inactive = no such curve, though single readings can be large; an effect the other way counts as inactive or inconclusive.

Lysine-specific demethylase 5B (Homo sapiens), sequence (Q9UGL1 whole entry, looked up): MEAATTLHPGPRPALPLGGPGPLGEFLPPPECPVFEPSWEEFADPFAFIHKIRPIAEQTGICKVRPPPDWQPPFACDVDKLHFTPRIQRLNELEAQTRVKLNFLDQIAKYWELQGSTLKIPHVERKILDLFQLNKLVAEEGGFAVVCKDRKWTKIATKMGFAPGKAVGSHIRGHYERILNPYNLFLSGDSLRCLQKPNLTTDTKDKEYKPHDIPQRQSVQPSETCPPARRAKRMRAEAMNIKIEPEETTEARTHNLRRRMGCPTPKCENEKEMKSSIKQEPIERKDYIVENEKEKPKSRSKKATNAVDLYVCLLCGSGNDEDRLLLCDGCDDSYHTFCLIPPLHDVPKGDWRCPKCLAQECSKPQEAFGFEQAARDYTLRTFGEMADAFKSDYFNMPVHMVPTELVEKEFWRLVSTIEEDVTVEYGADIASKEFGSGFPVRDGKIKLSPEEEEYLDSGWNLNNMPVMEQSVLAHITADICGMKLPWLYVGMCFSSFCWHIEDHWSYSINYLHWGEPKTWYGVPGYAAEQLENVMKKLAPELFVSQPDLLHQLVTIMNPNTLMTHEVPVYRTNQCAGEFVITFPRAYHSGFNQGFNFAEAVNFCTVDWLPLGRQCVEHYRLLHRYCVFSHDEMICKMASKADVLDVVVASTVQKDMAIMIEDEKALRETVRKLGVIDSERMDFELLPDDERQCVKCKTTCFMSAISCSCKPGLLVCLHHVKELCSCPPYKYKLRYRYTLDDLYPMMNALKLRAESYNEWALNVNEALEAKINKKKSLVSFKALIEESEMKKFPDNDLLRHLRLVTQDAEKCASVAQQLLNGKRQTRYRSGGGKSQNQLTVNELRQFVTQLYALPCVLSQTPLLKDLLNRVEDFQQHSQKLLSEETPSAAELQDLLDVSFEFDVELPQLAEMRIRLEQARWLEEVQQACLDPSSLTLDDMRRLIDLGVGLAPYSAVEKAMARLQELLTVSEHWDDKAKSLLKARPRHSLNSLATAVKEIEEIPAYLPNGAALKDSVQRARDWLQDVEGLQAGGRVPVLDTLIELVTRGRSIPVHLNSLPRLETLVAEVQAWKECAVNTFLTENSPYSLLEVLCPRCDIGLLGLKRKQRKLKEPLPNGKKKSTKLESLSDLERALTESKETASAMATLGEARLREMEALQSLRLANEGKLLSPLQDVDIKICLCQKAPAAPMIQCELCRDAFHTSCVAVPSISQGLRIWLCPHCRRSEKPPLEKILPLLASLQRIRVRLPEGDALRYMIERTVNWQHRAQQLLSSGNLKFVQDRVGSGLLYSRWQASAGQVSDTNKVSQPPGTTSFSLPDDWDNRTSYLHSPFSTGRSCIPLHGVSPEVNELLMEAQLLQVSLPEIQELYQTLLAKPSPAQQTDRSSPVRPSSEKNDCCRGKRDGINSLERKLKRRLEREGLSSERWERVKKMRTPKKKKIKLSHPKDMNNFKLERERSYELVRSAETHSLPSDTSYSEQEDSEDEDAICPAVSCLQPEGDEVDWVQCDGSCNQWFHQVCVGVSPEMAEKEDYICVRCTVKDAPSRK

On to `CC(C)c1cc(C(C)C)c(CC(=O)NS(=O)(=O)Oc2c(C(C)C)cccc2C(C)C)c(C(C)C)c1`, for which the Potency in [1] was 2.21 µM (active); in [2], 3.16 µM (active).

Regarding `CN(C)CC(=O)N1CCC(c2ccc(NC(=O)c3ncc(C#N)[nH]3)c(C3=CCCCC3)c2)CC1`, the Potency in assay [1] was 12.4 µM (active); in [3] it was 9.87 µM (active).

Turning to `O=c1c(O)c(-c2ccc(O)c(O)c2)oc2cc(O)ccc12`, the Potency in [1] is 44.7 µM (active); in [3] it was 44.7 µM (active); in assay [6], 316 µM (active). Besides, the Potency result in assay [4] and in assay [5] was “inactive” throughout.

Consider `N#Cc1c(C2CCNCC2)cc(-c2c(O)cccc2OCC2CC2)nc1N`, for which the Potency entry in assay [2] was “inactive”.

On to `Cc1ccccc1C(=O)Nc1ccc(C(=O)N2CCCC(O)c3cc(Cl)ccc32)c(C)c1` (stereo not given), for which the Potency result in [7] and in assay [2] was “inactive” throughout.

Take `CCc1nc(-c2cccc(C)c2)c(-c2ccnc(NC(=O)c3ccccc3)c2)s1`: in [2], the Potency entry was “inactive”.

For the compound `CCc1ccc(C(=O)Nc2cc(CN3CCN(C)CC3)cc(C(F)(F)F)c2)cc1C#Cc1cnc2ccnn2c1`, the Potency entry in assay [7] and in [2] was “inactive” each time.

As to `Cc1cnc(Nc2ccc(CN3CCOCC3)cc2)nc1Nc1cccc(S(=O)(=O)NC(C)(C)C)c1`, the Potency result in assay [7] and in [2] was “inactive” each time.

Regarding `CCOc1cc2c(c(F)c1OCC)C(=N)N(CC(=O)c1cc(N3CCOCC3)c(OC)c(C(C)(C)C)c1)C2`, the Potency entry in [7] and in assay [2] was “inactive” throughout.

Take `O=C(O)c1ccc(Nc2ncc3c(n2)-c2ccc(Cl)cc2C(c2c(F)cccc2F)=NC3)cc1`: the Potency in [2] is 8.91 µM (active).

Consider `Cc1coc2c1C(=O)C(=O)c1c-2ccc2c(C)cccc12`, for which, in [2], the Potency was 35.5 µM (active).

Regarding `O=C(Nc1cc2cc[nH]c2cn1)c1ccccc1`, the Potency result in assay [7] and in [2] was “inactive” in each case.

`C[N+]1(C)[C@@H]2C[C@@H](OC(=O)C(O)(c3cccs3)c3cccs3)C[C@H]1[C@@H]1O[C@@H]12`: the Potency entry in assay [7], in assay [2] and in [8] was “inactive” throughout.

In the case of `Oc1cc(-c2nc(-c3ccccc3)[nH]c2-c2ccncc2)ccc1Cl`, the Potency entry in [7] and in [8] was “inactive” throughout.

With `COc1cc(CCc2cc(NC(=O)c3ccc(N4C[C@@H](C)N[C@@H](C)C4)cc3)n[nH]2)cc(OC)c1`, the Potency entry in assay [7] and in [2] was “inactive” each time.

With `OCCNC1CCCc2c1[nH]c1ccc(-c3ccccc3)cc21` (stereo not given), the Potency result in [7] and in assay [2] was “inactive” in each case.

On to `CS(=O)(=O)N1CCc2c(-c3cnc(N)nc3)nc(N3CCOCC3)nc21`, for which the Potency entry in assay [7] and in assay [2] was “inactive” throughout.

Regarding `Cc1cncc2cccc(S(=O)(=O)N3CCCN(C(=O)CN)C[C@@H]3C)c12`, the Potency result in [7] and in assay [2] was “inactive” in each case.

For `CCOC(=O)[C@@H](N)Cc1ccc(-c2cc(O[C@H](c3ccc(Cl)cc3-n3ccc(C)n3)C(F)(F)F)nc(N)n2)cc1`, the Potency entry in [7] is “inactive”. Also, the Potency in [2] was 44.7 µM (active).

In the case of `c1ccc2c(Oc3nc(Nc4ccc(N5CCOCC5)cc4)c4ncn(C5CCCCC5)c4n3)cccc2c1`, the Potency result in [7] and in assay [2] was “inactive” in each case.

As to `CC1=C(C(=O)Nc2cc3cn[nH]c3cc2F)C(c2ccc(Cl)cc2F)N=C(c2ccnc(Cl)c2)N1` (stereo not given), the Potency entry in assay [7] and in [2] was “inactive” each time.

`Cc1ncc(-c2ccnc(Nc3ccc(S(C)(=O)=O)cc3)n2)n1C(C)C`: in [2], the Potency result is “inactive”.

As to `Cn1cc(-c2ccc3ncc(Cc4ccc5ncccc5c4)n3n2)cn1`, the Potency entry in assay [7] and in assay [2] was “inactive” each time.

For `O=C(Nc1ccc(Oc2ccnc3[nH]ccc23)c(F)c1)c1cccn(-c2ccc(F)cc2)c1=O`, the Potency entry in assay [7] and in assay [2] was “inactive” each time.

As for `Cn1cnc2c(F)c(Nc3ccc(Br)cc3F)c(C(=O)NOCCO)cc21`, the Potency entry in assay [7] and in [2] was “inactive” in each case.

In the case of `CC(O)(C#Cc1ccc2c(c1)N(c1nc(N)ncc1Cl)CC2)c1nccs1` (stereo not given), the Potency result in assay [7] and in [8] was “inactive” throughout.

Turning to `CCC[C@H]1C[C@H](C(=O)N[C@@H]([C@@H]2O[C@@H](SC)[C@@H](O)[C@@H](O)[C@@H]2O)[C@H](C)Cl)N(C)C1`, the Potency entry in [7] and in assay [2] was “inactive” each time.

Regarding `O=c1[nH]c(=O)n([C@H]2C[C@@H](O)[C@@H](CO)O2)cc1C=CBr`, in assay [7], the Potency entry was “inactive”. In addition, the outcome in assay [9] was inactive.

As for `CCN(CC)Cc1ccc2cc(COC(=O)Nc3ccc(C(=O)NO)cc3)ccc2c1`, the Potency result in assay [7] and in [2] was “inactive” each time.

Regarding `c1cncc(CN2CCC(n3ncc4c(N5CCOCC5)nc(-c5ccc6[nH]ccc6c5)nc43)CC2)c1`, the Potency entry in assay [7], in assay [2] and in assay [8] was “inactive” in each case.

For the compound `c1cc(N[C@@H]2CCNC2)nc(-c2cnc3ccc(-c4cn[nH]c4)cn23)c1`, the Potency in assay [7] is 19.2 µM (active). Further, the Potency entry in assay [3] was “inactive”.

Turning to `N[C@H]1CN(c2c(F)cc3c(=O)c(C(=O)O)cn(C4C[C@@H]4F)c3c2Cl)CC12CC2` (stereo not given in full), the Potency entry in assay [7] and in assay [2] was “inactive” in each case.

For `C[C@@H](Cc1cc2c(c(C(N)=O)c1)N(CCCO)CC2)NCCOc1ccccc1OCC(F)(F)F`, the Potency entry in [7] and in [2] was “inactive” each time.

With `CN1CCc2c(c3ccccc3n2Cc2ccc(C(=O)NO)cc2)C1`, the Potency result in assay [7] and in assay [2] was “inactive” each time.

Turning to `FC(F)c1nc2ccccc2n1-c1nc(N2CCOCC2)nc(N2CCOCC2)n1`, the Potency result in assay [7] and in assay [2] was “inactive” throughout.

Regarding `C[C@H](O)[C@@H]1C(=O)N2C(C(=O)O)=C(S[C@@H]3CN[C@H](CNS(N)(=O)=O)C3)[C@@H](C)[C@@H]12`, the Potency result in assay [7] and in [2] was “inactive” each time.

For the compound `C[C@H]1[C@@H](OC(=O)CCC(=O)O)O[C@@H]2O[C@@]3(C)CC[C@@H]4[C@H](C)CC[C@@H]1[C@@]24OO3`, the Potency entry in assay [7] and in assay [2] was “inactive” in each case.

In the case of `CC(C)(N)c1ccc(-c2nc3ccccc3nc2-c2ccccc2)cc1`, the Potency result in [2] is “inactive”.

As to `CN[C@@H]1C[C@H]2O[C@@](C)([C@H]1OC)n1c3ccccc3c3c4c(c5c6ccccc6n2c5c31)C(=O)N[C@H]4O`, the Potency in [7] was 21.5 µM (active). The Potency entry in assay [3] is “inactive”.

In the case of `C=CC(=O)Nc1ccc2ncnc(Nc3ccc(OCc4cccc(F)c4)c(Cl)c3)c2c1`, in [7], the Potency entry was “inactive”. The Potency in [2] was 44.7 µM (active).

Consider `CN[C@H](CC(C)C)C(=O)N[C@H]1C(=O)N[C@@H](CC(N)=O)C(=O)N[C@@H]2C(=O)N[C@H]3C(=O)N[C@H](C(=O)N[C@H](C(=O)O)c4cc(O)cc(O)c4-c4cc3ccc4O)[C@H](O)c3ccc(c(Cl)c3)Oc3cc2cc(c3O[C@@H]2O[C@H](CO)[C@@H](O)[C@H](O)[C@@H]2O[C@H]2C[C@](C)(N)[C@H](O)[C@H](C)O2)Oc2ccc(cc2Cl)[C@H]1O`, for which the Potency entry in [7] is “inactive”. In assay [9], the outcome was inactive.

`Nc1ccn(C2CO[C@H](CO)O2)c(=O)n1` (stereo not given in full): the Potency entry in [7] and in [2] was “inactive” in each case.

Consider `COc1ccc2cc([S+]([O-])Cc3ncc(C)c(OC)c3C)nc2c1`, for which, in assay [7], the Potency result is “inactive”. Besides, the compound was classed as inactive in [9].
